Records with an inconclusive call do not appear. Where a call stands in place of a potency, no number is given. Calls of active or inactive are those of the source. Calls follow the shape of the dose curve; as a rule, active = well fitted cell-killing curve with a large enough effect in the repeat runs; inconclusive = weak or mixed curves, or effect the other way; inactive = no such curve, though single readings can be large or run the other way.

The experiment is described as follows: qHTS assay to identify small molecule antagonists of the sonic hedgehog signaling (Shh) pathway - cell viability counter screen (AID 1259367). Also: nearly all actives have a fitted effect of over 55% in size. Particulars: NIH/3T3 Gli1-Luc viability, CellTiter-Fluor, 24 h; series mostly up to 92.4 µM. An excerpt:
National Center for Advancing Translational Sciences [NCATS]
NIH Chemical Genomics Center [NCGC]
U.S. Environmental Protection Agency [EPA]
National Institutes of Environmental Health Sciences [NIEHS]
National Toxicology Program [NTP]
U.S. Food and Drug Administration [FDA]
The sonic hedgehog (Shh) pathway is essential for normal embryonic development. Dysregulation of the Shh pathway can cause severe developmental defects in organs. Therefore chemicals that interfere with the pathway are potential developmental toxicants. A cell line designated 3T3Gli1-Luc (DMB/OARSA/CFSAN/FDA, Laurel, MD), a NIH/3T3 derived clone containing stably integrated Gli1-Luc reporter is used to detect chemical interference of the Shh pathway, by changes in the expression of the firefly Luc gene under the control of the Gli1 transcriptional response element. This cell line was used to screen Tox21 libraries for identifying and prioritizing the potential developmental toxicants that interfere Shh pathway. Conditioned medium-stimulated mode was used to screen for chemicals inhibiting Shh signaling. The cytotoxicity of the compounds was tested in parallel by measuring the cell viability using CellTiter-Fluor assay system (Promega, Madison, WI) in the same wells.
Tox21 Assay Protocol Summary:
3T3 Gli1-Luc cells were dispensed at 2,000 per well in 5uL of culture medium into white solid bottom 1536-well plates (Greiner Bio-One, Monroe, NC) using a Multidrop Combi (Thermo Scientific, Waltham, MA) dispenser. The assay plates were incubated at 37 C and 5% CO2 for 4hr, and then 23nL of compounds dissolved in DMSO and positive control were transferred using a Pintool station (Wako, San Diego, CA). The compound transfer was followed by the addition of 1ul conditioned medium or assay buffer using two separate tips of Flying Reagent Dispenser (FRD, Aurora Discovery, San Diego, CA). The assay plates were incubated at 37C and 5% CO2 for 24hr. For viability read, after 23hr of compound treatment, 1uL of CellTiter-Fluor reagent (Promega Corporation, Madison, WI) was added to each well of the assay plates using Flying Reagent Dispenser (FRD, Aurora Discovery, San Diego, CA) and incubated the assay plates at 37C for 1hr. The fluorescence signal was quantified using a ViewLux plate reader (Perkin Elmer, Shelton, CT).
With `CC(C)CCCCCCOC(=O)c1ccccc1C(=O)OCCCCCCC(C)C`, the Potency entry is “inactive”.

Consider `CCCOC(=O)c1ccccc1C(=O)OCCC`, for which the Potency result was “inactive”.

With `CNc1cnn(-c2cccc(C(F)(F)F)c2)c(=O)c1Cl`, the Potency result was “inactive”.

Regarding `Cc1cccc(C)c1NC(=O)CN1CCCC1=O`, the Potency result was “inactive”.

As for `CC12CC1(C)C(=O)N(c1cc(Cl)cc(Cl)c1)C2=O` (stereo not given), the Potency entry is “inactive”.

With `CNCC(O)c1ccc(O)cc1` (stereo not given), the Potency entry is “inactive”.

Turning to `CSc1nnc(C(C)(C)C)c(=O)n1N`, the Potency result is “inactive”.

In the case of `CN(C)CCC#N`, the Potency result was “inactive”.

In the case of `CC(=O)/C=C/c1ccccc1`, the Potency result was “inactive”.

Consider `COC(=O)Nc1cccc(OC(=O)Nc2cccc(C)c2)c1`, for which the Potency result was “inactive”.

`Nc1ncc([N+](=O)[O-])s1`: the Potency result is “inactive”.

For `COc1nc(NC(C)C)nc(NC(C)C)n1`, the Potency entry is “inactive”.

In the case of `CNC(=O)O/N=C/C(C)(C)S(C)=O` (stereo not given), the Potency entry was “inactive”.

Take `COP(=S)(OC)SCN1C(=O)c2ccccc2C1=O`: the Potency result is “inactive”.

For `CCCCCCCCCCCCCCCCCC(=O)O`, the Potency entry is “inactive”.

`NNc1ccccc1`: the Potency entry was “inactive”.

For the compound `ClCCOCCCl`, the Potency result was “inactive”.

For `OCc1ccco1`, the Potency entry was “inactive”.

Regarding `Cl[C@H]1OCCO[C@@H]1Cl`, the Potency entry is “inactive”.

Regarding `Cl/C=C/Cl`, the Potency result is “inactive”.

For the compound `ClC(Cl)c1ccccc1`, the Potency result was “inactive”.

Take `O=S(=O)(O)OOS(=O)(=O)O`: the Potency result is “inactive”.

On to `C=CCN=C=S`, for which the Potency entry is “inactive”.

For `Nc1ccc([As](=O)(O)O)cc1`, the Potency result was “inactive”.

Consider `Oc1c(Br)cc(Br)cc1Br`, for which the Potency entry was “inactive”.

Consider `Oc1ccc(Cl)cc1`, for which the Potency result is “inactive”.

With `O=C(O)Cc1ccccc1`, the Potency entry is “inactive”.

In the case of `C=CC(=O)OCCCCCC(C)C`, the Potency result is “inactive”.

As to `CC[N+](=O)[O-]`, the Potency result was “inactive”.

With `C[C@]12CC[C@H](O)CC1=CC[C@@H]1[C@@H]2CC[C@]2(C)C(=O)CC[C@@H]12`, the Potency entry is “inactive”.

In the case of `CCOP(=S)(OCC)Oc1cc(C)nc(C(C)C)n1`, the Potency result is “inactive”.

For the compound `CN1C(=O)CCS(=O)(=O)C1c1ccc(Cl)cc1` (stereo not given), the Potency entry was “inactive”.

As for `C=C(C)C(=O)OCC(CC)CCCC` (stereo not given), the Potency entry is “inactive”.

Turning to `Cc1ccc(O)c(C)c1`, the Potency entry is “inactive”.

Consider `Cc1cccc(N)c1C`, for which the Potency entry is “inactive”.

As for `N#Cc1cccc(C#N)c1`, the Potency entry is “inactive”.

As to `C[C@H]1C(=O)O[C@@H]2CCN3CC=C(COC(=O)[C@](C)(O)[C@]1(C)O)[C@H]23`, the Potency entry was “inactive”.

`Clc1cnc(Oc2ccc(Oc3ncc(Cl)cc3Cl)cc2)c(Cl)c1`: the Potency result was “inactive”.

As to `Cc1cccc(N)c1`, the Potency entry is “inactive”.

On to `CN(C)C(=O)Cl`, for which the Potency result is “inactive”.

The values are drawn from PubChem BioAssay (Tox21).
